Source: PubChem BioAssay (NCATS)
Results filed as inconclusive are left out. Activity calls are given as the source filed them. The call rests on the fitted dose curve; in most records, active means well fitted cell-killing curve with a large enough effect; inconclusive means small, poorly fitted or top-dose-only effect, or effect the other way; inactive means flat fitted curve, though single readings scatter. Where a SMILES comes first, the peptide text is derived from it. The star is where a group is joined. AFC = O=c1cc(C(F)(F)F)c2ccc(N*)cc2o1

Key:
Test in all cases: Primary qHTS to identify gynecologic anti-cancer compounds using libraries of approved drugs and bioactive compounds (AID 1345084); further: nearly all actives have a fitted effect of over 55% in size
C33A = conditions: Gynecologic cancer cell panel viability, ATPlite luminescence, 48 h; series mostly up to 57.5 µM
Summary of the method: (§1)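 48 h compound exposure at 37 C, 5% CO2; five-point qHTS. ATPlite luminescence readout of cell ATP.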

CAOV3 = conditions: Gynecologic cancer cell panel viability, ATPlite luminescence, 48 h; series mostly up to 57.5 µM
Summary of the method: as §1

CASKI = conditions: Gynecologic cancer cell panel viability, ATPlite luminescence, 48 h; series mostly up to 57.5 µM
Summary of the method: as §1

Es-2 = conditions: Gynecologic cancer cell panel viability, ATPlite luminescence, 48 h; series mostly up to 57.5 µM
Summary of the method: as §1

HeLa = conditions: Gynecologic cancer cell panel viability, ATPlite luminescence, 48 h; series mostly up to 57.5 µM
Summary of the method: as §1

Hek293T = conditions: Gynecologic cancer cell panel viability, ATPlite luminescence, 48 h, control line for the selectivity index; series mostly up to 57.5 µM
Summary of the method: as §1
On the % scale 0 is the no-effect control and ±100 the full control effect.

C/C(=C/CO)CC[C@@H]1[C@@]2(C)CCC[C@](C)(C(=O)O)C2CC[C@@]1(C)O (some centres undefined)
inactive: Potency (C33A) | Potency (CAOV3) | Potency (CASKI) | Potency (Es-2) | Potency (HeLa) | Potency (Hek293T)

CC1CC(O)C2(C)C(C(=O)O)=CCCC2C1(C)CCc1ccoc1 (centres undefined)
inactive: Potency (C33A) | Potency (CAOV3) | Potency (CASKI) | Potency (Es-2) | Potency (HeLa) | Potency (Hek293T)

C[C@@H]1C(=O)O[C@H]2CC34[C@H]5C[C@@H](C(C)(C)C)C36[C@@H](OC(=O)[C@@H]6O)OC4(C(=O)O5)[C@]21O (some centres undefined)
inactive: Potency (C33A) | Potency (CAOV3) | Potency (CASKI) | Potency (Es-2) | Potency (HeLa) | Potency (Hek293T)

CC(C)(O)/C=C1/C(=O)C(C)(C)C(=O)C(C)(C)C1(O)O[C@@H]1O[C@H](COC(=O)c2cc(O)c(O)c(O)c2)[C@@H](O)[C@H](O)[C@H]1O (some centres undefined)
inactive: Potency (C33A) | Potency (CAOV3) | Potency (CASKI) | Potency (Es-2) | Potency (HeLa) | Potency (Hek293T)

O=c1c2ccccc2nc2n1CCC2O (centres undefined)
inactive: Potency (C33A) | Potency (CAOV3) | Potency (CASKI) | Potency (Es-2) | Potency (HeLa) | Potency (Hek293T)

CC1(C)O[C@]23C[C@H]1C[C@H](OC(=O)c1ccoc1)[C@]2(C)[C@@H](OC(=O)c1ccoc1)CCC3(C)O (some centres undefined)
inactive: Potency (C33A) | Potency (CAOV3) | Potency (CASKI) | Potency (Es-2) | Potency (HeLa) | Potency (Hek293T)

CCC(C)(O)C(O)C(=O)OCc1ccc(O[C@@H]2O[C@H](CO)[C@@H](O)[C@H](O)[C@H]2O)cc1 (some centres undefined)
inactive: Potency (C33A) | Potency (CAOV3) | Potency (CASKI) | Potency (Es-2) | Potency (HeLa) | Potency (Hek293T)

CO/N=C(/C(=O)N[C@@H]1C(=O)N2C(C(=O)O)=C(CSC(=O)c3ccco3)CS[C@H]12)c1csc(N)n1
inactive: Potency (C33A) | Potency (CAOV3) | Potency (CASKI) | Potency (Es-2) | Potency (HeLa) | Potency (Hek293T)

CC1(C)CC2C3=CCC4C5(C)CCC(OC6OC(C(=O)O)C(O)C(O)C6OC6OC(CO)C(O)C(O)C6OC6OC(CO)C(O)C(O)C6O)C(C)(CO)C5CCC4(C)C3(C)CCC2(C)C(OC2OCC(O)C(OC3OC(CO)C(O)C(O)C3O)C2O)C1O (centres undefined)
inactive: activity change, negative = cytotoxicity (C33A) 8.44% [at 6.55 µM] | activity change, negative = cytotoxicity (CAOV3) 13.1% [at 6.55 µM] | activity change, negative = cytotoxicity (CASKI) 6.12% [at 6.55 µM] | activity change, negative = cytotoxicity (Es-2) 1.46% [at 6.55 µM] | activity change, negative = cytotoxicity (HeLa) -0.393% [at 6.55 µM] | activity change, negative = cytotoxicity (Hek293T) 8.01% [at 6.55 µM]

C=C1CC/C=C(/CO)C(=O)C[C@@H]2[C@@H]1CC2(C)C
inactive: Potency (C33A) | Potency (CAOV3) | Potency (CASKI) | Potency (Es-2) | Potency (HeLa) | Potency (Hek293T)

C/C=C1/[C@H](O[C@@H]2O[C@H](CO)[C@@H](O)[C@H](O)[C@H]2O)OC=C(C(=O)OC)[C@H]1CC(=O)O[C@@H]1O[C@H](CO)[C@@H](O)[C@H](O)[C@H]1O
inactive: Potency (C33A) | Potency (CAOV3) | Potency (CASKI) | Potency (Es-2) | Potency (HeLa) | Potency (Hek293T)

CCCCS(=O)(=O)Nc1ncnc(OCCOc2ncc(Br)cn2)c1-c1ccc(Br)cc1
inactive: Potency (C33A) | Potency (CAOV3) | Potency (CASKI) | Potency (Es-2) | Potency (HeLa) | Potency (Hek293T)

Cc1cc(C)cc(NC(=O)Cc2ccc(OC(C)(C)C(=O)O)cc2)c1
inactive: Potency (C33A) | Potency (CAOV3) | Potency (CASKI) | Potency (Es-2) | Potency (HeLa) | Potency (Hek293T)

CC(CO[C@@H]1O[C@H](COC(=O)/C=C/c2ccc(O)c(O)c2)[C@@H](O)[C@H](O)[C@H]1O)C1(O)COC(=O)C1 (some centres undefined)
inactive: Potency (C33A) | Potency (CAOV3) | Potency (CASKI) | Potency (Es-2) | Potency (HeLa) | Potency (Hek293T)

C[C@@H]1O[C@@H](OC[C@H]2O[C@@H](OCCc3ccccc3)[C@H](O)[C@@H](O)[C@@H]2O)[C@H](O)[C@H](O)[C@H]1O
inactive: Potency (C33A) | Potency (CAOV3) | Potency (CASKI) | Potency (Es-2) | Potency (HeLa) | Potency (Hek293T)

CNC(=O)[C@H]1O[C@@H](n2cnc3c(NCc4ccc(N)c(I)c4)ncnc32)[C@H](O)[C@@H]1O
inactive: activity change, negative = cytotoxicity (C33A) 17.6% [at 11.6 µM] | activity change, negative = cytotoxicity (CAOV3) -1.57% [at 11.6 µM] | activity change, negative = cytotoxicity (CASKI) 16.3% [at 11.6 µM] | activity change, negative = cytotoxicity (Es-2) 0.484% [at 11.6 µM] | activity change, negative = cytotoxicity (HeLa) 5.87% [at 11.6 µM] | activity change, negative = cytotoxicity (Hek293T) 0.59% [at 11.6 µM]

CC1(C)O[C@@]2(C)CC[C@@H]1C[C@@H]2OC1OC(CO)C(O)C(O)C1O (some centres undefined)
inactive: Potency (C33A) | Potency (CAOV3) | Potency (CASKI) | Potency (Es-2) | Potency (HeLa) | Potency (Hek293T)

CC1(C)CCC2(C(=O)OC3OC(COC4OC(CO)C(O)C(O)C4O)C(O)C(O)C3O)CCC3(C)C(=CCC4C5(C)CCC(O)C(C)(C(=O)O)C5CCC43C)C2C1O (centres undefined)
inactive: activity change, negative = cytotoxicity (C33A) 2.23% [at 11.6 µM] | activity change, negative = cytotoxicity (CAOV3) 3.42% [at 11.6 µM] | activity change, negative = cytotoxicity (CASKI) 3.04% [at 11.6 µM] | activity change, negative = cytotoxicity (Es-2) 4.39% [at 11.6 µM] | activity change, negative = cytotoxicity (HeLa) -15.3% [at 11.6 µM] | activity change, negative = cytotoxicity (Hek293T) 4.46% [at 11.6 µM]

CC(=O)N[C@@H](CC(C)C)C(=O)N[C@@H](CCC(=O)O)C(=O)N[C@@H](CCC(=O)O)C(=O)N[C@@H](CC(=O)O)C(=O)Nc1ccc2c(C(F)(F)F)cc(=O)oc2c1 (Ac-LEED-{AFC})
inactive: Potency (C33A) | Potency (CAOV3) | Potency (CASKI) | Potency (Es-2) | Potency (HeLa) | Potency (Hek293T)
